# BAZ2B block: BAZ2B (human) inhibition; Q9UIF8; AlphaScreen BAZ2B-H3K14Ac peptide displacement; Potency, µM (highest dose often 114 µM), for the others: at the top dose activity change, negative = inhibition, actives largely listed as inhibitors; hit rate 4.4% among 360,000; AID 504333; note: % is set by controls: 0 for no effect and ±100 for the full control effect; nearly all actives have a fitted effect of over 60% in size
#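 Compounds, titrated to a top concentration of 110 uM, were incubated 30 min at room temperature with preformed BAZ2B/acetyl-K14 H3 peptide complex (50 nM each). Proximity signal was measured by AlphaScreen after 20 min with beads.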
# JMJD2A Tudor: inhibitors of human JMJD2A Tudor domain; Potency, µM (doses to about 114 µM), inactives show at the top dose activity change, negative = inhibition, actives largely listed as inhibitors; AlphaScreen JMJD2A-Tudor / H3K4me3 peptide binding; hit rate 4.4% among 390,000; note: % is set by controls: 0 for no effect and ±100 for the full control effect; nearly all actives have a fitted effect of over 50% in size
# VDR inh: inhibitors of human vitamin D receptor; P11473; VDR-SRC2-3 peptide fluorescence polarization, 2 h; Potency, µM, for the others: max response, negative = inhibition, most hits filed as inhibitors; hit rate 0.93% among 400,000; AID 504847; note: % is set by controls: 0 for no effect and ±100 for the full control effect
#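 FP read-out; VDR + SRC2-3 coactivator peptide; 23 nl compound by pintool; 2 h RT incubation; reagents held at 4 deg C, protected from light.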
# L3MBTL1 inh: inhibitors of human L3MBTL1; Q9Y468; AlphaScreen L3MBTL1–H3K9me1 peptide binding; Potency, µM (top dose mostly 57.1 µM), without a hit: top-dose activity, negative = inhibition, actives largely listed as inhibitors; hit rate 0.66% among 230,000; AID 485360; note: % is set by controls: 0 for no effect and ±100 for the full control effect; nearly all actives have a fitted effect of over 60% in size
#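 AlphaScreen proximity signal between nickel-chelate acceptor and streptavidin donor beads (final 10 ug/mL) reports binding of 50 nM L3MBTL1 to 75 nM biotin-H3 K9me1 peptide; complex incubated with compounds 30 min at room temperature; cefsulodin titration as control.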
# PLK1 PBD block: PLK1 (human) polo-box domain binding inhibition. P53350. Plk1 PBD binding of FITC phosphopeptide, fluorescence polarization. Potency, µM, for inactives: max response, negative = inhibition, most hits filed as inhibitors. hit rate 2.8% among 360,000. AID 720504; note: series mostly up to about 57 µM; % is set by controls: 0 for no effect and ±100 for the full control effect; nearly all actives have a fitted effect of over 65% in size
# HP1b chromo inh: inhibitors of HP1-beta chromodomain binding to methylated histone tails. P83916. AlphaScreen HP1-beta / biotin-H3K9me3 peptide binding. Potency, µM (highest dose often 114 µM), for the others: top-dose activity change, negative = inhibition, hits mostly inhibitors. hit rate 0.56% among 390,000; note: nearly all actives have a fitted effect of over 70% in size
#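 HP1-beta protein (50 nM final) preincubated 30 min at room temperature with biotinylated H3(1-18)K9me3 peptide (50 nM) in PBS pH 7.4, 0.01% Tween-20, then compound added for 30 min. AlphaScreen streptavidin donor/nickel chelate acceptor beads (10 ug/mL final), 30 min dark, luminescence read.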
# * marks the source's active call; other numbers are inactive results; ? = inconclusive; . = not tested or not shown; [ ] = dose if it differs, or a comment. An excerpt weighted towards active compounds, which were near 6.9% of everything screened. Calls come from the whole dose curve; as a rule, active = well fitted curve in the direction sought with a large enough effect; inconclusive = small, poorly fitted or top-dose-only effect, or another doubt; inactive = no such curve, though single readings can be large; an effect the other way counts as inactive or inconclusive. Potency is the fitted concentration of half-maximal effect.
SMILES,BAZ2B block,JMJD2A Tudor,VDR inh,L3MBTL1 inh,PLK1 PBD block,HP1b chromo inh
COc1cc(/C=N/NC(=O)c2cc(-c3cccn3C)n[nH]2)cc(OC)c1OC,40µM*,?,1%,-13%,-17%,-32%
Cc1ccc(S(=O)(=O)c2[nH]c(-c3ccccc3)nc2SCC(N)=O)cc1,-34%,-21%,8%,.,.,23%
COc1ccc(OC)c(NC(=O)c2c(N3CCCC3=O)c3cc(OC)ccc3n2C)c1,?,-29%,3%,.,.,0%
CCOc1ccccc1NC(=O)C(=O)NCC(c1cccnc1)N1CCN(c2ccccc2)CC1 (stereo not drawn),4%,-18%,-3%,.,.,23%
O=C(CSc1nnc(-c2ccccc2)c(-c2ccccc2)n1)NCCc1ccccc1,?,?,7%,.,.,-8%
O=C(Nc1nccs1)C(Br)C(Br)c1ccccc1 (stereo not drawn),-2%,-30%,28µM*,.,0.95µM*,14%
COc1cc2c(cc1OC)CN(CC(=O)Nc1cccc([N+](=O)[O-])c1)CC2,-27%,-27%,-17%,.,-11%,1%
CCc1nnc(NC(=O)c2nc(S(C)(=O)=O)ncc2Cl)s1,-27%,10µM*,-15%,.,.,46%
CC[C@]1(c2cccc(C)c2)C(=O)N(C(=O)OC)N1C(=O)OC,-37%,-1%,?,-4%,12µM*,50%
C/C=C/c1ccc(OCCNCc2ccccc2)c(OC)c1,56µM*,-18%,-23%,1%,-23%,?
c1ccc(CCc2nn3c(C4COc5ccccc5O4)nnc3s2)cc1 (stereo not drawn),9%,?,-77%,-15%,24µM*,?
COc1ccc(OCCn2ccnc2)cc1,-10%,4%,3%,1%[2.29 µM],2%,33%
COc1ccc(S(=O)(=O)N2CCOCC2)cc1NC(=O)C1CCN(S(=O)(=O)c2ccc(Cl)cc2)CC1,.,-2%,-11%,.,6%,15%
O=C(Nc1nc(=O)c2ccccc2s1)c1ccc(F)cc1,?,?,71µM*,-2%,-2%,70%
O=C(/C=C/c1cn(-c2ccccc2)nc1-c1ccc2c(c1)OCCO2)NCCO,-30%,-18%,10%,.,?,-17%
O=C(c1c2c(nc3ccccc13)C(=O)N(C1CCCCC1)C2)N1CCN(c2ccc(F)cc2)CC1,-26%,-29%,20%,.,.,15%
COC(=O)[C@H](CC(C)C)NC(=O)c1cc2c(cn1)[nH]c1ccccc12,-24%,?,?,.,3.8µM*,?
O=C(/C=C/c1cccc(F)c1)Nc1ccc(S(=O)(=O)N2CCOCC2)cc1,.,-17%,?,-5%,4%,17%
CCN(CCCNC(=O)CN1N=C(c2ccc(C)cc2)CCC1=O)c1ccccc1,14µM*,56µM*,2%,.,.,?
COc1cc(CNC(C)(C)CO)ccc1OCC(=O)NC(C)(C)C,3%,-2%[57.1 µM],0%,10%,-8%,40%
CC(=O)Nc1ccc(SCCN2CCN(CCc3ccccc3)CCC2=O)cc1,.,?,18µM*,.,.,13%
O=Cc1ccc(-c2ccccc2OC(F)(F)F)o1,-2%,3%,3%,.,0%,21%
CCc1c(C)c(C#N)c2[nH]c3ccccc3n2c1=S,35µM*,5.6µM*,?,-19%,13µM*,20µM*
Nc1ccc(C(=O)Oc2ccccc2)c(O)c1,.,.,0%,.,.,.
CCOCCCNC(=O)Cn1cnc2c(cnn2-c2ccc(OC)cc2)c1=O,0%,-22%,-24%,0%,27µM*,13%
SMILES,BAZ2B block,JMJD2A Tudor,VDR inh,L3MBTL1 inh,PLK1 PBD block,HP1b chromo inh
Cc1cccc(C=CC(=O)c2ccccc2)c1,.,65%,45µM*,.,-12%,30%
Cc1ccnc(NC(c2cccc(O)c2)c2ccc3ccc(C)nc3c2O)c1 (stereo not drawn),?,?,?,.,.,-25%
O=C(NCCO)Nc1ccc2nc(-c3ccco3)c(-c3ccco3)nc2c1,3.2µM*,.,.,0.71µM*,.,.
O=C(CSc1nnc(SCc2cccc3ccccc23)s1)N=Nc1c(O)[nH]c2ccccc12,50µM*,.,.,-20%,.,.
Fc1ccc(CNc2ncnc3nc[nH]c23)cc1,.,-2%,4%,.,.,34%
COCCCNC(=O)C1CCN(c2nc3ccc(Cl)cc3[nH]2)CC1,34%,-5%,3%,.,.,68%[57 µM]
COc1ccc(-c2cc(C(=O)NCc3ccccc3)c3c(-c4ccccc4)[nH]nc3n2)cc1,-15%,-16%,4%,.,.,20%
COC(=O)c1cccc(-c2ccc(C(c3c(C)[nH][nH]c3=O)c3c(C)[nH][nH]c3=O)o2)c1,40µM*,56µM*,-27%,-16%,24µM*,?
COc1ccc(/C=C/C(=O)NCC(=O)N2CCC(N(C)CCN3CCOCC3)CC2)cc1OC,50µM*,?,-2%,.,-3%,?
CCc1ccc(S(=O)(=O)/N=C2\C=C(NS(=O)(=O)c3ccccc3)C(=O)c3ccccc32)cc1,8.9µM*,22µM*,?,.,21µM*,14µM*
Cc1cccc(NS(=O)(=O)c2ccc3[nH]c4c(c3c2)CCCCCC4)c1,-29%,?,6%,.,.,8%[57 µM]
O=C(CSc1n[nH]c(-c2ccco2)n1)N1c2ccccc2Sc2ccccc21,56µM*,-26%,-7%,-24%,-18%,-10%
CCC(=O)Nc1ccc(NC(=O)/C=C/c2ccc(Cl)cc2)cc1,-3%,-26%[57.1 µM],?,0%,30µM*,?
CC(C)(C)NC(=O)COc1ccc(CNCc2ccccn2)cc1,50µM*,56µM*,-6%,?,-13%,14%
CC(Sc1nc(N2CCOCC2)c2c(c1C#N)CC(C)(C)OC2)C(=O)Nc1ccccc1 (stereo not drawn),-5%,-19%,0%,5%,-22%,7%
COc1c(Cl)cc(-c2noc(C)c2C(=O)NCc2ccc3c(c2)OCO3)cc1Cl,8%,-19%,-16%,6%,-7%,23%
COC(=O)c1ccc(CC(=O)c2ccc(O)cc2O)o1,63µM*,-32%,7%,-24%,5%,13%
CC(=O)Nc1ccc2c(c1)CCCC2,5%,8%,-1%,7%,5%,56%
CCOc1ccccc1NC(=O)CSc1nc2c(oc3ccccc32)c(=O)n1-c1ccc(F)cc1,-2%,0%,4%,.,.,34%
CN(c1cccc(NC(=O)c2ccc(N(C)S(=O)(=O)c3ccccc3)cc2)c1)S(C)(=O)=O,-18%,?,?,5%,12µM*,?
O=C(Cc1cc(=O)[nH][nH]1)N/N=C/c1c(Cl)cccc1Cl,-36%,-32%,-27%,-8%,17µM*,1%
CC(C)Cn1c(SC(C)C(=O)Nc2ccc(N3CCOCC3)cc2)nc2ccccc21 (stereo not drawn),35µM*,?,-1%,-19%,1%,?
